Results as given in PubChem BioAssay AID1159580 (chemical genetic matrix, 2015).
The whole screen tested about 5,500 compounds, of which about 2,000 (36%) were called active. Inconclusive results (about 18%) are left out. Rule as the data show it: active = normalized growth mostly below about 0.91 (no sharp cut-off); inconclusive = no clear call, values can overlap the other calls; inactive = mostly above about 0.92. Some of the results follow.

Assay: chemical genetic growth profiling, strain panel (AID 1159580);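 also: tested at 20 µM; growth read once vehicle control cultures reached saturation at 30 °C; 1 = growth at the plate median or of vehicle wells; lower values mean less growth of the strain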
Settings: S. cerevisiae deletion strains, growth OD

Measured: normalized growth

COc1ccc(CN(CCN(C)C)c2ncccn2)cc1
inactive: locus YAL021C, strain ccr4, active compounds read low 1.01 | locus YAL026C, strain drs2, active compounds read low 1.04 | locus YAL030W, strain snc1, active compounds read low 0.997 | locus YBL061C, strain skt5, active compounds read low 1.01 | locus YBR009C, strain hhf1, active compounds read low 1.01 | locus YBR023C, strain chs3, active compounds read low 1.01 | locus YBR171W, strain sec66, active compounds read low 1.01 | locus YBR231C, strain swc5, active compounds read low 1.04 | locus YBR279W, strain paf1, active compounds read low 1.01 | locus YCL011C, strain gbp2, active compounds read low 1.01 | locus YCL016C, strain dcc1, active compounds read low 1.01 | locus YCL061C, strain MRC1, active compounds read low 1.02 | locus YCL069W, strain vba3, active compounds read low 1.01 | locus YCR088W, strain abp1, active compounds read low 1.01 | locus YDL005C, strain med2, active compounds read low 1.01 | locus YDL040C, strain nat1, active compounds read low 1.02 | locus YDR001C, strain nth1, active compounds read low 1.02 | locus YDR069C, strain doa4, active compounds read low 1 | locus YDR137W, strain rgp1, active compounds read low 1.01 | locus YDR159W, strain sac3, active compounds read low 0.992 | locus YDR195W, strain ref2 1 | locus YDR297W, strain sur2, active compounds read low 1.02 | locus YDR334W, strain swr1, active compounds read low 0.998 | locus YDR335W, strain msn5, active compounds read low 1.01 | locus YDR392W, strain spt3, active compounds read low 1.03 | locus YEL003W, strain gim4, active compounds read low 1.01 | locus YEL037C, strain rad23, active compounds read low 1.01 | locus YEL061C, strain CIN8 (second series), active compounds read low 1 | locus YER015W, strain faa2, active compounds read low 1.02 | locus YER016W, strain bim1, active compounds read low 1.02 | locus YER111C, strain swi4, active compounds read low 1.02 | locus YER155C, strain BEM2 (second series), active compounds read low 1.05 | locus YFR010W, strain ubp6, active compounds read low 1.01 | locus YGL167C, strain pmr1, active compounds read low 1.02 | locus YGL173C, strain kem1, active compounds read low 1.03 | locus YGL227W, strain vid30, active compounds read low 1.01 | locus YGL240W, strain doc1, active compounds read low 1.01 | locus YGL253W, strain hxk2, active compounds read low 1.02 | locus YHR013C, strain ard1, active compounds read low 1.01 | locus YHR027C, strain rpn1, active compounds read low 1.01 | locus YHR030C, strain SLT2, active compounds read low 1 | locus YHR079C, strain IRE1, active compounds read low 1 | locus YHR142W, strain chs7, active compounds read low 1.04 | locus YJL092W, strain hpr5, active compounds read low 1.03 | locus YJL095W, strain BCK1 (second series), active compounds read low 1.01 | locus YJL095W, strain BCK1, active compounds read low 1 | locus YJL115W, strain asf1, active compounds read low 1.01 | locus YJL129C, strain trk1, active compounds read low 1.01 | locus YJL154C, strain vps35, active compounds read low 1.01 | locus YJL164C, strain tpk1, active compounds read low 1.02 | locus YJL166W, strain qcr8, active compounds read low 0.995 | locus YJR066W, strain TOR1, active compounds read low 0.954 | locus YKL160W, strain elf1, active compounds read low 1.02 | locus YKR026C, strain gcn3, active compounds read low 1 | locus YKR091W, strain srl3, active compounds read low 1 | locus YLL001W, strain dnm1, active compounds read low 1.01 | locus YLL026W, active compounds read low 1 | locus YLL041C, strain sdh2, active compounds read low 0.995 | locus YLR027C, strain aat2, active compounds read low 1.01 | locus YLR113W, strain HOG1, active compounds read low 1 | locus YLR221C, strain rsa3, active compounds read low 0.998 | locus YLR258W, strain gsy2, active compounds read low 1.03 | locus YLR262C, strain YPT6 (second series), active compounds read low 1.01 | locus YLR320W, strain mms22, active compounds read low 1.01 | locus YLR342W, strain FKS1, active compounds read low 1.02 | locus YLR357W, strain rsc2, active compounds read low 1.01 | locus YLR370C, strain arc18, active compounds read low 1.03 | locus YLR384C, strain iki3, active compounds read low 1.02 | locus YML120C, strain ndi1, active compounds read low 1.01 | locus YMR058W, strain fet3, active compounds read low 1.03 | locus YMR125W, strain sto1, active compounds read low 1.01 | locus YMR129W, active compounds read low 1.02 | locus YMR205C, strain PFK2, active compounds read low 1.02 | locus YMR231W, strain pep5, active compounds read low 1.02 | locus YNL071W, strain lat1, active compounds read low 1.02 | locus YNL183C, strain NPR1, active compounds read low 0.943 | locus YNL209W, strain ssb2, active compounds read low 1.03 | locus YNL248C, strain rpa49, active compounds read low 1.03 | locus YNL322C, strain KRE1 (second series), active compounds read low 1.02 | locus YNR049C, strain mso1, active compounds read low 1.01 | locus YOR001W, strain rrp6, active compounds read low 1.01 | locus YOR070C, strain gyp1, active compounds read low 1.02 | locus YOR080W, strain dia2, active compounds read low 1.01 | locus YOR083W, strain WHI5, active compounds read low 0.981 | locus YOR106W, strain vam3, active compounds read low 1.02 | locus YOR231W, strain MKK1, active compounds read low 0.99 | locus YOR265W, strain rbl2, active compounds read low 1.02 | locus YOR270C, strain vph1, active compounds read low 1.03 | locus YOR290C, strain snf2, active compounds read low 1.02 | locus YPL051W, strain arl3, active compounds read low 1.02 | locus YPL078C, strain atp4, active compounds read low 1.02 | locus YPL106C, strain sse1, active compounds read low 0.994 | locus YPL240C, strain hsp82, active compounds read low 0.999 | locus YPL256C, strain CLN2, active compounds read low 0.991
